Laboratory results from PubChem BioAssay (EPA / NIEHS).
Activity calls are given as the source filed them. The calls were made as follows: active = hit-call score of the fitted dose curve at least 0.9, where 1 is the maximum; inactive = score below 0.9.

Columns and labels:
[1] = ATG_GRE_CIS: Attagene CIS-FACTORIAL HepG2 Assay for human Glucocorticoid Response Elements (GRE) (AID 2282947); details: HepG2 GRE cis-reporter, Attagene multiplex mRNA; actives raise or lower the signal
How it was run: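 Fluorescence intensity of reporter-specific cDNA fragments, separated by capillary electrophoresis, provides the signal. Constructs carry cis-regulating promoters in transiently transfected HepG2 liver cells; 24 h incubation; fitting is bidirectional against DMSO.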

[2] = ATG_ISRE_CIS: Attagene CIS-FACTORIAL HepG2 Assay for human Interferon Regulatory Factor 1 (IRF1) binding to an Interferon-Stimulated Response Element (ISRE) (AID 2282948); details: HepG2 ISRE cis-reporter (Attagene), mRNA transcription readout; actives raise or lower the signal
How it was run: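 Multiplexed mRNA reporter readout in human liver HepG2 cells: cis-element-driven reporters transfected, compound added for 24 h, transcripts amplified, fluorescently labelled and sized by capillary electrophoresis; curve fitting bidirectional against DMSO.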

[3] = ATG_M_32_CIS: Attagene CIS-FACTORIAL HepG2 Assay for M32 Transcription Factor (Internal Marker) (AID 2282949); details: HepG2 Attagene cis-factorial M32 reporter, mRNA; actives raise or lower the signal;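 also: background control marker of the multiplexed CIS panel rather than a real target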
How it was run: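 HepG2 human liver cells transiently transfected with cis-promoter-driven multiple reporter transcription units, dosed 24 h. Reporter mRNA quantified by RT-PCR, FAM-labelled primer extension, HpaI digest and capillary electrophoresis; bidirectional fit versus DMSO baseline.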

[4] = ATG_M_06_CIS: Attagene CIS-FACTORIAL HepG2 Assay for M06 Transcription Factor (Internal Marker) (AID 2282950); details: HepG2 Attagene CIS-FACTORIAL M06 internal marker reporter; actives raise or lower the signal
How it was run: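 Read-out is fluorescence of labelled reporter cDNA fragments resolved by capillary electrophoresis after RT-PCR. Cells: HepG2 carrying transfected cis-promoter reporter units, treated 24 h. Gain or loss of signal fitted relative to DMSO.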

[5] = biological target: Hepatocyte nuclear factor 6 (Homo sapiens) (UniProt Q9UBC0); experiment: ATG_HNF6_CIS: Attagene CIS-FACTORIAL HepG2 Assay for human Hepatocyte Nuclear Factor 6 (HNF6) (AID 2282952); details: HepG2 Attagene cis-factorial HNF6 reporter transcription; actives raise or lower the signal
How it was run: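 Using cis-element reporters in HepG2 liver cells, the assay tracks endogenous factor-driven transcription 24 h post-dosing. Signal comes from 6-FAM-labelled, HpaI-digested RT-PCR fragments, with gain or loss scored against DMSO.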

[6] = biological target: Heat shock factor protein 1 (Homo sapiens) (UniProt Q00613); experiment: ATG_HSE_CIS: Attagene CIS-FACTORIAL HepG2 Assay for human Heat Shock Transcription Factor 1 (HSE) (AID 2282953); details: HepG2 HSE cis-reporter, Attagene RNA transcription; actives raise or lower the signal
How it was run: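 HepG2, transient MRTU transfection, cis-promoter reporters (endogenous TF activity). 24 h compound. RNA → oligo(dT) RT → PCR → 6-FAM primer extension → HpaI cut → CE. Bidirectional fit vs DMSO.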

[7] = biological target: Paired box protein Pax-6 (Homo sapiens) (UniProt P26367); experiment: ATG_Pax6_CIS: Attagene CIS-FACTORIAL HepG2 Assay for human Paired Box 6 (PAX6) (AID 2282956); details: HepG2 CIS-FACTORIAL PAX6 reporter transcription, RNA readout; actives raise or lower the signal
How it was run: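 Fluorescent RT-PCR products separated by capillary electrophoresis report PAX6-linked promoter mRNA in HepG2 cells 24 h post-dose. Curves fitted bidirectionally, DMSO as negative control.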

[8] = ATG_PXRE_CIS: Attagene CIS-FACTORIAL HepG2 Assay for human Pregnane X Receptor Element (PXRE) (AID 2282957); details: HepG2 Attagene CIS-FACTORIAL PXRE reporter, mRNA; actives raise or lower the signal
How it was run: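 Using HepG2 transfected with multiple reporter transcription units, endogenous factor-driven transcription was scored as reporter mRNA after 24 h exposure.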

[9] = ATG_Sox_CIS: Attagene CIS-FACTORIAL HepG2 Assay for human SRY-box transcription factor (SOX) (AID 2282960); details: HepG2 Attagene cis-factorial SOX reporter, mRNA; actives raise or lower the signal
How it was run: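 Cells were transfected with reporter constructs under cis-regulatory promoters, then exposed to chemicals for 24 h. Reporter transcripts were quantified by fluorescence after RT-PCR and capillary electrophoresis; activity was fitted in both directions against DMSO.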

[10] = biological target: Transcription factor Sp1 (Homo sapiens) (UniProt P08047); experiment: ATG_Sp1_CIS: Attagene CIS-FACTORIAL HepG2 Assay for human Specificity Protein 1 (Sp1) (AID 2282961); details: HepG2 Sp1 cis-reporter transcription, actives raise or lower the signal
How it was run: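 Measures mRNA induction of an Sp1-linked reporter in HepG2 cells 24 h post-dosing. Multiplexed reporters read by RT-PCR and capillary electrophoresis; DMSO serves as negative control and baseline.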

[11] = ATG_SREBP_CIS: Attagene CIS-FACTORIAL HepG2 Assay for human Sterol Regulatory Element Binding (SREBP) (AID 2282962); details: HepG2 Attagene cis-factorial SREBP reporter, mRNA; actives raise or lower the signal
How it was run: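 Endogenous factor activity is measured in HepG2 through multiplexed reporter units under cis-element control. Following a 24 h incubation, reporter transcripts are reverse-transcribed, PCR-amplified and sized by capillary electrophoresis; activity is fitted in both directions relative to DMSO.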

[12] = biological target: Signal transducer and activator of transcription 3 (Homo sapiens) (UniProt P40763); experiment: ATG_STAT3_CIS: Attagene CIS-FACTORIAL HepG2 Assay for human Signal Transducer and Activator of Transcription 3 (STAT3) (AID 2282963); details: HepG2, Attagene cis-factorial STAT3 reporter transcription; actives raise or lower the signal
How it was run: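 Fluorescence intensity of 6-FAM-labelled reporter fragments, separated by capillary electrophoresis after RT-PCR, gave the signal. Cells were HepG2 transfected with cis-element reporter units and treated 24 h; fitting was bidirectional relative to DMSO.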

[13] = ATG_TA_CIS: Attagene CIS-FACTORIAL HepG2 Assay for human TA Basal Promoter (AID 2282964); details: HepG2 Attagene CIS-factorial TA basal promoter reporter; actives raise or lower the signal
How it was run: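 Read-out: fluorescent reporter-transcript fragments resolved by capillary electrophoresis after RT-PCR and HpaI digestion. Source: HepG2 cells carrying transiently transfected multi-reporter cis constructs, treated 24 h. Endpoint fitted bidirectionally relative to DMSO.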

[14] = ATG_TCF_b_cat_CIS: Attagene CIS-FACTORIAL HepG2 Assay for human T-Cell-Factor with beta-catenin (TCF/b-cat) (AID 2282965); details: HepG2 TCF/beta-catenin cis-reporter transcription, actives raise or lower the signal
How it was run: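 HepG2 cells transiently transfected with cis-promoter-driven multiplexed reporter units; reporter mRNA measured 24 h after dosing by RT-PCR, FAM labelling, HpaI digestion and capillary electrophoresis. Bidirectional fitting relative to DMSO baseline.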

[15] = biological target: Hypoxia-inducible factor 1-alpha (Homo sapiens) (UniProt Q16665); experiment: ATG_HIF1a_CIS: Attagene CIS-FACTORIAL HepG2 Assay for human Hypoxia Inducible Factor 1 (HIF1A) (AID 2282951); details: HepG2 Attagene cis-factorial HIF1a reporter transcription; actives raise or lower the signal
How it was run: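 HepG2, transient cis-reporter library, 24 h dosing. RNA → RT (oligo dT) → PCR → 6-FAM primer extension → HpaI → CE. Bidirectional curve fit vs DMSO.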

[16] = ATG_MRE_CIS: Attagene CIS-FACTORIAL HepG2 Assay for human Metal Responsive Element (MRE) (AID 2282954); details: HepG2 MRE cis-reporter transcription, Attagene multiplex; actives raise or lower the signal
How it was run: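 Measured here is mRNA induction from an MRE cis-element reporter in HepG2 after 24 h, quantified by fluorescence of labelled RT-PCR products on capillary electrophoresis; gain- and loss-of-signal fits use DMSO as baseline.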

[17] = ATG_PPRE_CIS: Attagene CIS-FACTORIAL HepG2 Assay for human Peroxisome Proliferator-activated Response Element (PPRE) (AID 2282958); details: HepG2 PPRE cis-element reporter, Attagene transcription factor profiling; actives raise or lower the signal
How it was run: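 Transcript-level reporter induction in transfected HepG2 cells after 24 h chemical exposure, quantified by fluorescence from RT-PCR products separated by capillary electrophoresis.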

[18] = ATG_PBREM_CIS: Attagene CIS-FACTORIAL HepG2 Assay for human Phenobarbital-responsive Enhancer Module (PBREM) (AID 2282955); details: HepG2 PBREM cis-reporter, Attagene multiplexed transcription; actives raise or lower the signal
How it was run: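 HepG2, transient MRTU transfection, 24 h dosing; RNA → oligo(dT) RT → PCR → 6-FAM extension → HpaI → CE. Bidirectional fit vs DMSO.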

[19] = ATG_RORE_CIS: Attagene CIS-FACTORIAL HepG2 Assay for human RAR-related Orphan Receptor Element (RORE) (AID 2282959); details: HepG2 Attagene cis-factorial RORE reporter, mRNA; actives raise or lower the signal
How it was run: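 Multiplexed reporter assay measuring mRNA induction from a cis promoter element in transiently transfected HepG2 cells after 24 h treatment. Detection via RT-PCR and capillary electrophoresis fluorescence; DMSO serves as baseline.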

Measured: AC50

Sequence of Hepatocyte nuclear factor 6 (Homo sapiens) (Q9UBC0 whole entry, looked up, the tested form may be a part): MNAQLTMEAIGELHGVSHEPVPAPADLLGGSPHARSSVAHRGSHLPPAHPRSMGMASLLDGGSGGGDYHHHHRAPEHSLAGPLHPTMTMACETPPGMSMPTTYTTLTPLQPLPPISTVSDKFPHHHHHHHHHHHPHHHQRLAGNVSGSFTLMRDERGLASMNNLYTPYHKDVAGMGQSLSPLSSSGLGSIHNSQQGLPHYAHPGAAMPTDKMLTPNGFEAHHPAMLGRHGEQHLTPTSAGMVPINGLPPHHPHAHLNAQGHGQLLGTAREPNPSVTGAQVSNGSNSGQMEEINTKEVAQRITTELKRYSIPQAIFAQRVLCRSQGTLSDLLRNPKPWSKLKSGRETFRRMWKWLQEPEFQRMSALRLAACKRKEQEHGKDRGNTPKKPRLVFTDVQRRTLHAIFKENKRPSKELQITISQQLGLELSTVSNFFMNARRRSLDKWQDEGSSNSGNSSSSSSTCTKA
Sequence of Heat shock factor protein 1 (Homo sapiens) (Q00613 whole entry, looked up): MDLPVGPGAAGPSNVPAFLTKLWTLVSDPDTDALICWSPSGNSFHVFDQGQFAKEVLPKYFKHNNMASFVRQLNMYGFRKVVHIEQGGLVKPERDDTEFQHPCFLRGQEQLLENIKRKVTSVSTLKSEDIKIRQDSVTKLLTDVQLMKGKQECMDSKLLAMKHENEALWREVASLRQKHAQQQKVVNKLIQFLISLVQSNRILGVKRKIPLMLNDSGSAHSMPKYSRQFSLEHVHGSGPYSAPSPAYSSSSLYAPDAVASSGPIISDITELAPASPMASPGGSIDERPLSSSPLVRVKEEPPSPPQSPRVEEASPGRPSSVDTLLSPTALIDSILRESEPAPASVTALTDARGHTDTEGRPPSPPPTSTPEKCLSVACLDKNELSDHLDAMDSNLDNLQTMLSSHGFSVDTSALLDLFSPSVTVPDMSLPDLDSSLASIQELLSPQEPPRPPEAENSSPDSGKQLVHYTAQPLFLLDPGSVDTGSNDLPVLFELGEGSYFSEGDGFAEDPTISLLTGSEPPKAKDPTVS
Sequence of Signal transducer and activator of transcription 3 (Homo sapiens) (P40763 whole entry, looked up, the tested form may be a part): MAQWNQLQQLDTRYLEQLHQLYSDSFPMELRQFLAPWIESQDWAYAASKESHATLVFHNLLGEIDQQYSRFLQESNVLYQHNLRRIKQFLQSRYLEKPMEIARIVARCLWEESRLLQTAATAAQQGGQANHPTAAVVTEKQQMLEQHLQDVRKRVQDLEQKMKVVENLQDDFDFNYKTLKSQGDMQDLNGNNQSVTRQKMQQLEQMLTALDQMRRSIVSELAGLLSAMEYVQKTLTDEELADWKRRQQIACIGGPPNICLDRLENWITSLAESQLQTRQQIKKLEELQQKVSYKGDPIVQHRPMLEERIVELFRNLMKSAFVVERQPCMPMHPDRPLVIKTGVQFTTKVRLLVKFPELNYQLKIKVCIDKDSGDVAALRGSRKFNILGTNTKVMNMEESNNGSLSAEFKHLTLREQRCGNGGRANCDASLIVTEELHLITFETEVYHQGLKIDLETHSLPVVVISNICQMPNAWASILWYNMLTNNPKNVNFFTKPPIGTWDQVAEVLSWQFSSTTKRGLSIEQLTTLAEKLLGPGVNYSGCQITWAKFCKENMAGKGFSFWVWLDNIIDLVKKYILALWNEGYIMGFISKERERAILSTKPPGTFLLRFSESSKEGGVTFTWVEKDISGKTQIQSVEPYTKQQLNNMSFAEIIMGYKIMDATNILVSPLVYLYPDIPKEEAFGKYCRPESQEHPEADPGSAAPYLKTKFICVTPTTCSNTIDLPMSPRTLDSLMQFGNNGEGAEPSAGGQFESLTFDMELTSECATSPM
Sequence of Transcription factor Sp1 (Homo sapiens) (P08047 whole entry, looked up): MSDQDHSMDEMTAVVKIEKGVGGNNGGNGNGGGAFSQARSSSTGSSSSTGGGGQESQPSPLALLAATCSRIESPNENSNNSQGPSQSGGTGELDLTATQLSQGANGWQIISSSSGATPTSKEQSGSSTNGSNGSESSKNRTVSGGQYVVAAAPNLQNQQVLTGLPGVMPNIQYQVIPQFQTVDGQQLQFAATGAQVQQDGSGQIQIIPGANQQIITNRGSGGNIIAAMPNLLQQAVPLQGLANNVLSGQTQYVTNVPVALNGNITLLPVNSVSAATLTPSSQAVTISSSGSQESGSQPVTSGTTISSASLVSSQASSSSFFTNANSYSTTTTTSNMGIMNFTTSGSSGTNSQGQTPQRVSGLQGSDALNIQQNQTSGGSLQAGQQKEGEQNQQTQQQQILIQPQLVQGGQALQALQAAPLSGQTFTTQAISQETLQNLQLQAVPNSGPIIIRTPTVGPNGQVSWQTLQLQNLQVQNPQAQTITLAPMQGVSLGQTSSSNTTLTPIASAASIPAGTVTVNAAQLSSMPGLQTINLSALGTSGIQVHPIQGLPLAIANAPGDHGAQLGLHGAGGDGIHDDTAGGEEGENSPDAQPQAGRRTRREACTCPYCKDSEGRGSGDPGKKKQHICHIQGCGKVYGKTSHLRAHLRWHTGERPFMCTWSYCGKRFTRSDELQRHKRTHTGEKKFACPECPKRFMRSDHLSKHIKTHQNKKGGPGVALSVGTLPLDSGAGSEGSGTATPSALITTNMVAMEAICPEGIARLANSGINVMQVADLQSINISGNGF
Sequence of Paired box protein Pax-6 (Homo sapiens) (P26367 whole entry, looked up): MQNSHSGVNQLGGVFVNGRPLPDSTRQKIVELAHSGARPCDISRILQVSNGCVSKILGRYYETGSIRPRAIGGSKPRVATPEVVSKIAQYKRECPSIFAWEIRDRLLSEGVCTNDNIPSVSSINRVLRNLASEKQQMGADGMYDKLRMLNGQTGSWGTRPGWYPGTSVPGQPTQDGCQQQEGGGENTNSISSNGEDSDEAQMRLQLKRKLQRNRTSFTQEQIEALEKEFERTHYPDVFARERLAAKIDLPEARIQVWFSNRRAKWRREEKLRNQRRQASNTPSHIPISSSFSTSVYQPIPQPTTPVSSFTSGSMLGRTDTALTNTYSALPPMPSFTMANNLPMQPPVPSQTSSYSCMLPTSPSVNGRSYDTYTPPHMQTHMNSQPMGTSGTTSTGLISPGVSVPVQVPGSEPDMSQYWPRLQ
Sequence of Hypoxia-inducible factor 1-alpha (Homo sapiens) (Q16665 whole entry, looked up): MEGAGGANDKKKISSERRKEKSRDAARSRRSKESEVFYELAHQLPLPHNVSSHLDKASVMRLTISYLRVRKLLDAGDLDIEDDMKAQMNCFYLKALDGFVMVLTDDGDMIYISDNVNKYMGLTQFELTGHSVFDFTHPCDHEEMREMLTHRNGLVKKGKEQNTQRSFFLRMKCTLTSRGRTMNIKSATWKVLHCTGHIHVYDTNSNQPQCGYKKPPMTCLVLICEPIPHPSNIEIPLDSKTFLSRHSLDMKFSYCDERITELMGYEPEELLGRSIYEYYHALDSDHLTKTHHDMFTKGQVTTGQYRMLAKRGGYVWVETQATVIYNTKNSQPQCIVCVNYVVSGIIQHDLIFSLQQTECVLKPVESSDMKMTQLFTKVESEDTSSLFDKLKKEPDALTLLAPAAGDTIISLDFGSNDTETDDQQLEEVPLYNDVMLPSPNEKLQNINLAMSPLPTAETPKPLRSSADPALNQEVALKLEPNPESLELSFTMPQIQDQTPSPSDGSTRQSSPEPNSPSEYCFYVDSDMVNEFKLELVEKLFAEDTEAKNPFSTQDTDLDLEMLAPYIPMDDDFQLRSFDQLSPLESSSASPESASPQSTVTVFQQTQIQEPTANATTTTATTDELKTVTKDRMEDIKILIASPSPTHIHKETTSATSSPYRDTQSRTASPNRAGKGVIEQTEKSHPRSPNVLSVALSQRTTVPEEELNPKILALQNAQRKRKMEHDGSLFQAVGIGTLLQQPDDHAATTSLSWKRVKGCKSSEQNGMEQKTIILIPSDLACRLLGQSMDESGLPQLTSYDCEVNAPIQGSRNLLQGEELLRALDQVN

CC[C@]12CCCN3CCc4c(n(c5ccccc45)[C@@](O)(C(=O)OC)C1)[C@@H]32
active: [6] 159 µM | [8] 7.96 µM
not listed: [15] | [16] | [17] | [18] | [19]
inactive: all other assays above

O=C(Oc1ccccc1)c1ccc(O)cc1
active: [15] 176 µM
not listed: [6] | [8] | [12] | [18] | [19]
inactive: all other assays above

Cc1ccc(S)cc1
active: [2] 35.3 µM | [5] 100 µM | [6] 161 µM | [14] 24.4 µM
not listed: [1] | [19]
inactive: all other assays above

O=C(O)CCCCCCCC(=O)O
not listed: [1] | [5] | [6] | [8] | [15] | [16] | [17]
inactive: all other assays above

O=C(COc1ccc(Cl)cc1)N1CCN(Cc2ccc3c(c2)OCO3)CC1
active: [2] 58 µM | [15] 19.8 µM | [16] 74.6 µM | [7] 57.7 µM | [8] 4.76 µM | [11] 27.1 µM
not listed: [1] | [6] | [17]
inactive: all other assays above

CCCCCCCCCCC(CO)CCCCCCCC (configuration not stated)
not listed: [1] | [3] | [14] | [16] | [19]
inactive: all other assays above

NCCNCCN
not listed: [1] | [5]
inactive: all other assays above

CC(CN1c2ccccc2Sc2ccccc21)N(C)C (configuration not stated)
active: [7] 44 µM | [8] 5.52 µM | [14] 33.4 µM
not listed: [1] | [5] | [6] | [15] | [16] | [17]
inactive: all other assays above
